In PubChem BioAssay (Tox21):
Values joined by “and” are separate entries in the source; they are usually repeats but may differ in a detail not shown here. Equal values may be shown once. Results filed as inconclusive are left out. A structure can be active in one record and inactive in another. Active and inactive are the calls of the source. Unless noted, the call rests on the fitted dose curve; in most records, active means well fitted curve in the direction sought with a large enough effect in the repeat runs; inconclusive means weak or mixed curves; inactive means no such curve, though single readings can be large; an effect the other way counts as inactive or inconclusive.

Assays:
[1] = qHTS assay to identify small molecule agonists of the hypoxia (HIF-1) signaling pathway - cell viability counter screen (AID 1224844; calls by dose curve; further: nearly all actives have a fitted effect of over 50% in size)
Procedure, shortened: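 CellTiter-Glo luminescence read-out, 30 min RT, taken in the same wells as the beta-lactamase HRE reporter assay; HRE-bla ME-180 cells, 0.5% dialyzed FBS, 17 hr compound treatment at 37C, 5% CO2.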

[2] = qHTS assay to identify small molecule agonists of H2AX (AID 1224845; active means well fitted activation curve with a large enough effect in the signal ratio in the repeat runs, not every such curve was filed as active; the % refers to the signal ratio)
Procedure, shortened: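 Phospho-H2AX Ser139 measured by HTRF (ex 320 nm; em 665 and 620 nm) after 24 hr antibody incubation. Compounds, 15 concentrations, 0.76% DMSO, were applied to CHO-K1 cells for 3hr at 37C before lysis.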

[3] = qHTS assay to identify small molecule agonists of H2AX - cell viability counter screen (AID 1224847; calls by dose curve; further: top concentration of the series differs between compounds; nearly all actives have a fitted effect of over 30% in size)
Procedure, shortened: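 Quantitative HTS viability measurement: CHO-K1 wild-type cells in serum (10% FBS) medium, short 3 hr drug exposure at 37C with 0.76% DMSO, CellTiter-Glo luminescent detection.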

[4] = qHTS assay to identify small molecule antagonists of the estrogen related receptor (ERR) signaling pathway from Tox21 library (AID 1224848); further: nearly all actives have a fitted effect of over 50% in size; further: potency means the concentration at half of the fitted maximal effect
Procedure, shortened: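 ERR cell line, 2,000 cells/well. 6 h settle, then compound (DMSO) added; 18 h at 37 C; ONE-Glo luminescence after 30 min RT.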

[5] = qHTS assay to identify small molecule agonists of the estrogen related receptor (ERR) signaling pathway from Tox21 library (AID 1224849; calls by dose curve; further: nearly all actives have a fitted effect of over 15% in size); details: ERR reporter cell line, ONE-Glo luciferase, 18 h
Procedure, shortened: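 Luminescence readout (ONE-Glo, 30 min RT) after 18 h compound exposure at 37 C of NTP-supplied ERR reporter cells; cells were plated 6 h before compound addition by pin tool.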

[6] = qHTS RealTime-Glo MT Cell Viability Assay in HepG2 cells - 24 hour (AID 1224867); further: nearly all actives have a fitted effect of over 50% in size
Procedure, shortened: (§1)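 Cell number in HepG2 cultures estimated from NanoLuc luminescence generated by metabolic reduction of a prosubstrate by living cells. The homogeneous, nonlytic format allowed repeated reads at 0, 8, 16, 24, 32 and 40 h of compound exposure.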

[7] = qHTS RealTime-Glo MT Cell Viability Assay in HEK293 cells - 32 hour (AID 1224868); further: top concentration of the series differs between compounds; nearly all actives have a fitted effect of over 50% in size
Procedure, shortened: (§2)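 Homogeneous bioluminescent viability format in HEK293 cells (600 cells/well). Following 5 h at 37 C/5% CO2, 23 nL compound was pintooled; the signal was measured repeatedly during 40 h incubation.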

[8] = A CellTox Green Cytotoxicity Assay to monitor cytotoxicity in HEK293 cells - 0 hour (AID 1224869); further: nearly all actives have a fitted effect of over 50% in size; further: potency means the concentration at half of the fitted maximal effect
Procedure, shortened: (§3)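 Read-out: fluorescence of a cell-impermeant cyanine dye staining DNA of dead cells, proportional to cytotoxicity. HEK293, 600 cells/well with reagent, compound (23 nL DMSO) added after 5 h; reads at 0, 8, 16, 24, 32, 40 h.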

[9] = qHTS RealTime-Glo MT Cell Viability Assay in HepG2 cells - 40 hour (AID 1224870); further: nearly all actives have a fitted effect of over 50% in size
Procedure, shortened: (§4)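 Real-time viability: cells seeded at 600 per well together with NanoLuc and cell-permeant prosubstrate, compounds added after 5 h incubation. Luminescence tracked at 0, 8, 16, 24, 32 and 40 h of exposure.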

[10] = A CellTox Green Cytotoxicity Assay to monitor cytotoxicity in HEK293 cells - 40 hour (AID 1224871); further: nearly all actives have a fitted effect of over 45% in size; further: potency means the concentration at half of the fitted maximal effect
Procedure, shortened: as §3

[11] = qHTS RealTime-Glo MT Cell Viability Assay in HEK293 cells - 16 hour (AID 1224872)
Procedure, shortened: as §2

[12] = qHTS RealTime-Glo MT Cell Viability Assay in HepG2 cells - 8 hour (AID 1224873); further: nearly all actives have a fitted effect of over 55% in size
Procedure, shortened: as §4

[13] = qHTS RealTime-Glo MT Cell Viability Assay in HEK293 cells - 40 hour (AID 1224874); details: RealTime-Glo luminescence; max response: stronger effect = lower value; further: nearly all actives have a fitted effect of over 50% in size
Procedure, shortened: (§5)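 Luminescence readout at each listed time point; HEK293, 600 cells/well, RealTime-Glo MT reagent added with cells; compounds pinned (23 nL in DMSO) after 5 h at 37 C; continuous culture at 37 C.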

[14] = A CellTox Green Cytotoxicity Assay to monitor cytotoxicity in HEK293 cells - 24 hour (AID 1224875); further: nearly all actives have a fitted effect of over 45% in size
Procedure, shortened: as §3

[15] = A CellTox Green Cytotoxicity Assay to monitor cytotoxicity in HepG2 cells - 16 hour (AID 1224876); further: nearly all actives have a fitted effect of over 45% in size
Procedure, shortened: (§6)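 HepG2, 600 cells/well premixed w/ CellTox Green; 5 h settle, 37 C/5% CO2; pintool cpd add (DMSO); 37 C, 40 h; fluorescence read at 0, 8, 16, 24, 32, 40 h.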

[16] = qHTS RealTime-Glo MT Cell Viability Assay in HepG2 cells - 32 hour (AID 1224877); further: nearly all actives have a fitted effect of over 55% in size
Procedure, shortened: as §1

[17] = A CellTox Green Cytotoxicity Assay to monitor cytotoxicity in HepG2 cells - 24 hour (AID 1224878); further: nearly all actives have a fitted effect of over 45% in size
Procedure, shortened: as §6

[18] = A CellTox Green Cytotoxicity Assay to monitor cytotoxicity in HepG2 cells - 40 hour (AID 1224879); further: nearly all actives have a fitted effect of over 40% in size
Procedure, shortened: as §6

[19] = qHTS RealTime-Glo MT Cell Viability Assay in HEK293 cells - 0 hour (AID 1224880)
Procedure, shortened: as §5

[20] = qHTS assay to identify small molecule agonists of the hypoxia (HIF-1) signaling pathway (AID 1224846; active means well fitted activation curve with a large enough effect in the signal ratio in the repeat runs, not every such curve was filed as active; the % refers to the signal ratio)
Procedure, shortened: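 Beta-lactamase FRET read-out (CCF4-AM substrate) from ME-180 cells carrying an HRE-driven bla reporter, after 17 hrs compound exposure at 37C/5% CO2. Cells were seeded at 2,000 per well in 0.5% dialyzed FBS medium and preincubated 5 hrs.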
On the % scale 0 is the no-effect control and ±100 the full control effect.

NC(N)=NC(=O)Cc1c(Cl)cccc1Cl
inactive: Potency [1] | Potency [2] | Potency [3] | Potency [4] | activity change, positive = activation ([5]; at 42.5 µM (top of the series)) -1.99% | Potency [6] | Potency [7] | Potency [8] | Potency [9] | Potency [10] | Potency [11] | Potency [12] | max response [13] -13.5% | Potency [14] | Potency [15] | Potency [16] | Potency [17] | Potency [18] | Potency [19]

O=C(O)c1cc(Cl)cc(Cl)c1
inactive: Potency [1] | Potency [2] | Potency [20] | Potency [3] | Potency [4] | activity change, positive = activation ([5]; at 92.4 µM (top of the series)) -3.61% | Potency [6] | Potency [7] | Potency [8] | Potency [9] | Potency [10] | Potency [11] | Potency [12] | max response [13] 8.11% | Potency [14] | Potency [15] | Potency [16] | Potency [17] | Potency [18] | Potency [19]

O=C(O)c1cccc(C(=O)O)c1
inactive: Potency [1] | Potency [2] | Potency [20] | Potency [7] | Potency [8] | Potency [9] | Potency [10] | Potency [11] | Potency [12] | max response [13] 5.05% and -3.16% | Potency [14] | Potency [15] | Potency [17] | Potency [18] | Potency [19]

COc1cc(C(=S)N2CCOCC2)ccc1O
inactive: Potency [1] | Potency [2] | Potency [20] | Potency [4] | activity change, positive = activation ([5]; at 42.5 µM (top of the series)) -0.619% | Potency [6] | Potency [7] | Potency [8] | Potency [9] | Potency [10] | Potency [11] | Potency [12] | max response [13] 0.473% | Potency [14] | Potency [18] | Potency [19]

CCCCOCCOC(=O)c1ccccc1C(=O)OCCOCCCC
inactive: Potency [1] | Potency [2] | Potency [20] | Potency [3] | activity change, positive = activation ([5]; at 92.4 µM (top of the series)) -34.9% and -38.2% | Potency [7] | Potency [8] | Potency [9] | Potency [10] | Potency [12] | max response [13] -18.4% | Potency [14] | Potency [15] | Potency [16] | Potency [17] | Potency [18] | Potency [19]
active: Potency [4] 26.7 µM and 30.6 µM

[Cl][In]([Cl])[Cl]
inactive: Potency [1] | Potency [2] | Potency [20] | Potency [3] | activity change, positive = activation ([5]; at 92.4 µM (top of the series)) -22.9% and -30% | Potency [6] | Potency [8] | Potency [10] | Potency [12] | Potency [14] | Potency [16] | Potency [18] | Potency [19]
active: Potency [4] 34.4 µM

CC(C(O)c1ccc(O)cc1)N1CCC(Cc2ccccc2)CC1 (stereo unspecified)
inactive: Potency [1] | Potency [2] | Potency [3] | Potency [4] | activity change, positive = activation ([5]; at 42.5 µM (top of the series)) -0.85% | Potency [6] | Potency [7] | Potency [8] | Potency [9] | Potency [10] | Potency [11] | Potency [12] | max response [13] -13.3% | Potency [14] | Potency [15] | Potency [16] | Potency [17] | Potency [18] | Potency [19]

Cc1cccc(O)c1C
inactive: Potency [1] | Potency [2] | Potency [20] | Potency [3] | Potency [4] | activity change, positive = activation ([5]; at 92.4 µM (top of the series)) 0.54% and 10.2% | Potency [6] | Potency [7] | Potency [8] | Potency [9] | Potency [10] | Potency [12] | max response [13] -0.0816% and -5.42% | Potency [14] | Potency [15] | Potency [16] | Potency [18] | Potency [19]

CCOc1ccccc1C(N)=O
inactive: Potency [1] | Potency [2] | Potency [20] | Potency [3] | Potency [6] | Potency [7] | Potency [8] | Potency [10] | Potency [11] | Potency [12] | max response [13] -15.3% and 4.4% | Potency [14] | Potency [15] | Potency [16] | Potency [17] | Potency [18] | Potency [19]

COC(=O)/C=C/c1ccccc1
inactive and 21.9 µM (active): Potency [8] | Potency [10]
inactive: Potency [1] | Potency [2] | Potency [20] | Potency [6] | Potency [7] | Potency [11] | Potency [12] | max response [13] -2.16% | Potency [17] | Potency [18] | Potency [19]

CO[Si](OC)(OC)c1ccccc1
inactive: Potency [1] | Potency [2] | Potency [3] | Potency [4] | activity change, positive = activation ([5]; at 92.4 µM (top of the series)) 18% | Potency [6] | Potency [7] | Potency [8] | Potency [9] | Potency [10] | Potency [11] | Potency [12] | max response [13] 0.242% | Potency [14] | Potency [15] | Potency [16] | Potency [17] | Potency [18] | Potency [19]

NC(=Nc1ccccc1)Nc1ccccc1
inactive: Potency [1] | Potency [2] | Potency [20] | Potency [3] | Potency [4] | Potency [8] | Potency [9] | Potency [10] | Potency [11] | Potency [12] | Potency [14] | Potency [15] | Potency [18]
